Consider 40 compounds from PubChem BioAssay (Tox21).

Values joined by “and” are separate entries in the source; they are usually repeats but may differ in a detail not shown here. Identical values can stand only once. Inconclusive results are not listed. A call without a number means that no potency is given here. Some structures have more than one record in an assay (separate samples or runs), and their calls can disagree. Active and inactive are the calls of the source. Calls follow the shape of the dose curve; as a rule, active = well fitted cell-killing curve with a large enough effect in the repeat runs; inconclusive = weak or mixed curves; inactive = no such curve, though single readings can be large or run the other way.
Potency is read from the fitted curve at half-maximal effect.

The assay in a line: qHTS assay to identify small molecule agonists of the peroxisome proliferator-activated receptor delta (PPARd) signaling pathway - cell viability counter screen (AID 743211). Also: nearly all actives have a fitted effect of over 55% in size. Conditions: PPARd-bla HEK293H viability, CellTiter-Glo luminescence, 17 h; series mostly up to 62.6 µM. The text has this:
U.S. Tox21 Program National Center for Advancing Translational Sciences [NCATS] NIH Chemical Genomics Center [NCGC] U.S. Environmental Protection Agency [EPA] National Institutes of Environmental Health Sciences [NIEHS] National Toxicology Program [NTP] U.S. Food and Drug Administration [FDA] Tox21 Assay Overview: The peroxisome proliferator-activated receptors (PPARs) are lipid-activated transcription factors of the nuclear receptor superfamily with three distinct subtypes namely PPAR alpha, PPAR delta (PPARd) and PPAR gamma. All these subtypes heterodimerizes with Retinoid X receptor (RXR) and have different physiological functions. […] To identify the compounds that activate PPAR-delta signaling, GeneBLAzer PPAR delta UAS-bla HEK293H cell line (Invitrogen, Carlsbad, CA, USA) containing a beta-lactamase reporter gene under the control of an Upstream Activator Sequence (UAS) was used to screen the Tox21 compound library. The cytotoxicity of the Tox21 compound library against the PPARd-bla cell line was tested in parallel by measuring the cell viability using CellTiter-Glo assay (Promega, Madison, WI) in the same wells.
Tox21 Assay Protocol Summary: PPARd-bla cells were dispensed at 3000 cells/6uL/well in 1536-well black wall/clear bottom plates using a Multidrop Combi (Thermo Fisher Scientific, Waltham, MA) dispenser. After the assay plates were incubated at 37 C and 5% CO2 for 5 h, 23 nL of compounds dissolved in DMSO, positive controls or DMSO only was transferred to the assay plate by a Pintool station (Kalypsys, San Diego, CA). The assay plates were incubated at 37C for 17 h. After 1 uL of LiveBLAzerTM B/G FRET substrate was added using a Bioraptr Flying Reagent Dispenser (FRD) workstation (Beckman Coulter, Indianapolis, IN, USA), the plates were incubated at room temperature for 2 h, and fluorescence intensity was measured by an Envision plate reader (PerkinElmer, Shelton, CT). For cell viability readout that measures cytotoxicity, 3 ul/well of CellTiter-Glo reagent was added into the assay plates using a Bioraptr FRD. After 30 min incubation at room temperature, the luminescence intensity in the plates was measured using a ViewLux plate reader (PerkinElmer).
(qHTS replaces the single test concentration by a dilution series.)
Consider `Cc1cccc(Cc2cnc[nH]2)c1C`, for which the Potency entry is “inactive”. The same measure, in the same setting: in the case of `CC(Cc1ccc2c(c1)OCO2)NO` (stereo not given) it was “inactive”; in that of `CC1(C)[C@H](/C=C2\CCSC2=O)[C@@H]1C(=O)OCc1coc(Cc2ccccc2)c1`, “inactive”. On the same count and under the same terms, in the case of `Clc1ccc(C(c2ccc(Cl)cc2)C(Cl)Cl)cc1` it was 44.4 µM (active).

Take `O=[N+]([O-])c1cc(C(F)(F)F)c(Cl)c([N+](=O)[O-])c1Nc1ncc(C(F)(F)F)cc1Cl`: the Potency is 8.71 µM (active).

As for `CC(=O)[O][Pb]([c]1ccccc1)([c]1ccccc1)[c]1ccccc1`, the Potency was 1.23 µM (active). The same measure, in the same setting: in the case of `O=C(Nc1ccc(F)cc1F)c1cccnc1Oc1cccc(C(F)(F)F)c1` it was “inactive”; in that of `CN=C=O`, “inactive”; in that of `BrCCCBr`, “inactive”. On the same count and under the same terms, in the case of `O=C1C[C@@H]2OCC=C3CN4CC[C@]56c7ccccc7N1[C@H]5[C@H]2[C@H]3C[C@H]46` it was “inactive”; in that of `CCOP(=O)(Sc1ccccc1)Sc1ccccc1`, “inactive”; in that of `BrCC(Br)(Br)Br`, “inactive”.

With `CC(=O)[O-].CC(=O)[O-].O.O.[Zn+2]`, the Potency result is “inactive”. On the same count and under the same terms, the same measure for `CCC(C)c1cccc(C(C)CC)c1O` (stereo not given): “inactive”; for `COc1ccc2c3c1O[C@H]1[C@H](O)CC[C@H]4[C@@H](C2)N(C)CC[C@@]341`: “inactive”. On the same count and under the same terms, the same measure for `CC(C)C(Br)C(=O)NC(N)=O` (stereo not given): “inactive”; for `COC(=O)C(C)N(C(=O)c1ccco1)c1c(C)cccc1C` (stereo not given): “inactive”; for `CCOC(=O)CCN(SN(C)C(=O)Oc1cccc2c1OC(C)(C)C2)C(C)C`: “inactive”.

Consider `CC(C)N(C(=O)SC/C(Cl)=C/Cl)C(C)C`, for which the Potency result is “inactive”. Same read-out and setting: in the case of `CCNS(=O)(=O)C(F)(F)C(F)(F)C(F)(F)C(F)(F)C(F)(F)C(F)(F)C(F)(F)C(F)(F)F` it was “inactive”. On to `CC(=O)[O-].CC(=O)[O-].CC(=O)[O-].[Sb+3]`, for which the activity change, negative = cytotoxicity was -20.9% [at 5.95 µM] (inactive). `ClC1=C(Cl)[C@]2(Cl)[C@H]3[C@H]([C@@H]4C=C[C@H]3C4)[C@@]1(Cl)C2(Cl)Cl`: the Potency result was “inactive and 15.5 µM (active)”. The same measure, in the same setting: the same measure for `Brc1ccc(Oc2ccc(Br)cc2Br)c(Br)c1`: 43.7 µM (active); for `CC(C)N(C(=O)CCl)c1ccccc1`: 49 µM (active) and 43.6 µM (active); for `ClC1(Cl)C2(Cl)C3(Cl)C4(Cl)C(Cl)(Cl)C5(Cl)C3(Cl)C1(Cl)C5(Cl)C24Cl` (stereo not given): “inactive”. Same read-out and setting: the same measure for `[O]=[Cr][O][Cr]=[O]`: “inactive”. Still for that read-out and setting: in the case of `O=S1OCC2C(CO1)C1(Cl)C(Cl)=C(Cl)C2(Cl)C1(Cl)Cl` (stereo not given) it was 24.5 µM (active); in that of `CC(=O)C(Cl)C(=O)N(C)C` (stereo not given), “inactive”. As for `CCNc1nc(NC(C)C(C)C)nc(SC)n1` (stereo not given), the Potency result is “inactive”. On the same count and under the same terms, in the case of `CNC(C)(C)Cc1ccccc1` it was “inactive”; in that of `O=c1[nH]c2cc(Cl)ccc2n1C1CCNCC1`, “inactive”; in that of `COP(=O)(OC)O/C(=C\Cl)c1cc(Cl)c(Cl)cc1Cl`, “inactive”. The same measure, in the same setting: in the case of `CCOC(=O)Cc1ccccc1` it was “inactive”. Take `NC(=O)C(Cl)Cl`: the Potency result was “inactive”. The same measure, in the same setting: in the case of `CNC(=O)O/N=C(\C)C(C)S(C)(=O)=O` (stereo not given) it was “inactive”; in that of `N#CSCc1ccccc1`, “inactive”. Still for that read-out and setting: in the case of `OCC(Br)CBr` (stereo not given) it was “inactive”; in that of `O=[N+]([O-])[O-].[Tl+]`, “inactive”. The same measure, in the same setting: in the case of `CNC(=O)/C=C(\C)OP(=O)(OC)OC` it was “inactive”; in that of `CC(Cc1ccc(O)cc1)NCC(O)c1cc(O)cc(O)c1` (stereo not given), “inactive”.
